Where a name gives a salt, the structure may show the parent alone.
system: Saccharomyces cerevisiae; test: fraction of cells in G1 phase (DNA content, flow cytometry); higher = more cells with unreplicated DNA (G1 delay); conditions: temperature: 30 C; YPD; JTY2953 pdr5 snq2 (sensitized); drug added to: cultures diluted from stationary phase; 6-7 h
Description: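 S. cerevisiae cultures in YPD at 30°C were treated with each drug of the Enzo FDA-approved library at 20 µg/ml (final µM given per drug). Cells were fixed after 6–7 h (S1) or 6 h (S2), or after 4.33 h for BY4741 (S3), then stained with SYTOX Green. %G1 is the Dean-Jett-Fox G1 peak area divided by the G1+G2/M peak areas, written as a fraction and averaged over at least two independent experiments. DMSO reference: mean ~0.49; >0.60 is called High G1 and <0.3876 Low G1. Scale: lower means mitotic delay.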

Row | SMILES | fraction of cells in G1 phase
1 | COc1cccc(C2(O)CCCCC2CN(C)C)c1 (stereo unspecified) [Tramadol HCl] (75.935 µM) | 0.492
2 | CCC1(c2ccc(N)cc2)CCC(=O)NC1=O (racemic) [Dl-aminoglutethimide] (86.1012 µM) | 0.476
3 | CC[C@H](C)[C@H]1O[C@]2(C=C[C@@H]1C)C[C@@H]1C[C@@H](C/C=C(\C)[C@@H](O[C@H]3C[C@H](OC)[C@@H](O[C@H]4C[C@H](OC)[C@@H](O)[C@H](C)O4)[C@H](C)O3)[C@@H](C)/C=C/C=C3\CO[C@@H]4[C@H](O)C(C)=C[C@@H](C(=O)O1)[C@]34O)O2.CO[C@H]1C[C@H](O[C@H]2[C@H](C)O[C@@H](O[C@@H]3/C(C)=C/C[C@@H]4C[C@@H](C[C@]5(C=C[C@H](C)[C@@H](C(C)C)O5)O4)OC(=O)[C@@H]4C=C(C)[C@@H](O)[C@H]5OC/C(=C\C=C\[C@@H]3C)[C@]54O)C[C@@H]2OC)O[C@@H](C)[C@@H]1O [Abamectin] (22.9069 µM) | 0.516
4 | COc1ccc(CCN2CCC(Nc3nc4ccccc4n3Cc3ccc(F)cc3)CC2)cc1 [Astemizole] (43.6125 µM) | 0.501
5 | CC(C)c1cccc(C(C)C)c1O [Propofol] (112.185 µM) | 0.511
6 | C=CCN1CC[C@]23CCCC[C@H]2[C@H]1Cc1ccc(O)cc13 [Levallorphan tartrate] (70.5673 µM) | 0.476
